Holding throughout (test): PBM binding z-score (relative to random genomic background probes); higher = stronger binding; sequences stand for … in GC…GCGATTGACAGCGTAGAATGAAGG
In assay [1] the test system is FXR:RXRa (NR concentration 270 nM, RXRa partner concentration 90 nM). In a few lines:
(§1)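 Custom Agilent 4×180K protein-binding microarrays carried double-stranded probes, each with a 34-nt variable region. These regions held direct-repeat seeds, single-nucleotide variants, half-site ablations and random human genomic background sequences. Ligand-free nuclear receptor dimers were incubated on the arrays for 1 h, antibodies against each partner (one per run) detected binding, and scanned fluorescence was regression-normalized. Binding z-scores take the random background probes as reference.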

Assay [2] deals with LXRa:RXRa (NR concentration 270 nM, RXRa partner concentration 90 nM). In a few lines: as §1
In assay [3] the test system is LXRa homodimer (NR concentration 270 nM). In short, it runs like this:
as §1

The test system of assay [4] is LXRb:RXRa (NR concentration 270 nM, RXRa partner concentration 90 nM). In short, it runs like this:
as §1

In assay [5] the test system is LXRb homodimer (NR concentration 270 nM). In a few lines: as §1
Assay [6] concerns PPARa:RXRa (NR concentration 270 nM, RXRa partner concentration 90 nM). In short, it runs like this:
as §1

Assay [7] has as its system PPARg:RXRa (NR concentration 180 nM, RXRa partner concentration 90 nM). In a few lines:
as §1

In assay [8] the test system is PPARg:RXRa 270nM:90nM, anti-RXR (NR concentration 270 nM, RXRa partner concentration 90 nM). In short, it runs like this: as §1
Assay [9] has as its system PPARg:RXRa 30nM:10nM, anti-RXR (NR concentration 30 nM, RXRa partner concentration 10 nM). In a few lines: as §1
Assay [10] deals with PPARg:RXRa 90nM:30nM, anti-RXR (NR concentration 90 nM, RXRa partner concentration 30 nM). In short, it runs like this: as §1
In assay [11] the test system is PPARg:RXRa DBDmut IVT, anti-RXR (DBD mutation: RXRa K156A/R161A, NR concentration 270 nM, RXRa partner concentration 90 nM). In short, it runs like this: as §1
Assay [12] has as its system PPARg:RXRa IVT, anti-PPARg (NR concentration 270 nM, RXRa partner concentration 90 nM). In short, it runs like this:
as §1

Assay [13] deals with PPARg DBDmut:RXRa IVT, anti-PPARg (DBD mutation: PPARg1 K132A/R137A, NR concentration 270 nM, RXRa partner concentration 90 nM). In short, it runs like this:
as §1

The subject of assay [14] is PPARg DBDmut IVT, anti-PPARg (DBD mutation: PPARg1 K132A/R137A, NR concentration 270 nM). In a few lines:
as §1

The subject of assay [15] is PPARg homodimer (NR concentration 180 nM). In short, it runs like this:
as §1

The subject of assay [16] is PXR:RXRa (NR concentration 270 nM, RXRa partner concentration 90 nM). In short, it runs like this: as §1
The test system of assay [17] is PXR homodimer (NR concentration 270 nM). In short, it runs like this: as §1
Assay [18] has as its system RARa:RXR (NR concentration 270 nM, RXRa partner concentration 90 nM). In a few lines: as §1
Assay [19] has as its system RARa homodimer (NR concentration 270 nM). In a few lines:
as §1

Assay [20] deals with RARb:RXRa (NR concentration 270 nM, RXRa partner concentration 90 nM). In short, it runs like this:
as §1

For seven sequences, PBM binding z-score results are on record in the supplement of paper PMC6555819.

As for ACTCGGAGGACAAAGGTCAGAGGTACGCCAGTGA, the PBM binding z-score is 4.04 in [1]; 4.06 in assay [2]; 1.7 in assay [3]; 3.26 in [4]; -0.137 in assay [5]; 5.14 in [6]. In addition, the PBM binding z-score in assay [7] turned out to be 7.26; in [8] it was 6.74; in assay [9] it was 4.88; in assay [10], 7.16; in [11], 0.77; in assay [12] it was 3.42. The PBM binding z-score in assay [13] is 0.61; in assay [14] it was 0.441; in [15], 3.17; in assay [16] it was 3.86; in assay [17], 0.587; in [18], 4.61. The PBM binding z-score came to 0.603 in [19] and 4.43 in [20].

AGAATGAGGTTCAGATCAGGGAAACAGAATACAT: the PBM binding z-score was 0.604 in assay [1]; 0.299 in [2]; -0.377 in [3]; 0.614 in assay [4]; -0.379 in assay [5]; 1.14 in assay [6]. In addition, the PBM binding z-score in assay [7] was 0.585; in assay [8] it was -0.121; in assay [9], 0.313; in assay [10], 0.345; in assay [11], -0.151; in assay [12], 0.433. In addition, the PBM binding z-score in assay [13] was determined as 1.08; in assay [14] it was 0.118; in [15], 0.165; in [16], 0.507; in assay [17], 0.222; in assay [18], 1.41. The results for the PBM binding z-score in assay [19] and in [20] were 0.488 and 0.706, respectively.

In the case of GGAACGCGGGCATTCGAGTTGATAGCATGGCGAT, the PBM binding z-score in assay [1] was -0.388; in assay [2] it was -0.465; in [3], -0.588; in assay [4], -1.04; in assay [5] it was -1.3; in [6], -1.13. The PBM binding z-score in assay [7] is -0.044; in [8] it was -0.711; in assay [9], -0.908; in assay [10], -0.624; in [11], -0.393; in [12], -0.666. Further, the PBM binding z-score in [13] was -1.41; in assay [14], -1.44; in assay [15], -1.1; in assay [16] it was -0.103; in [17] it was -0.449; in assay [18], -0.652. Besides, the PBM binding z-score was -1.13 in assay [19] and -0.209 in assay [20].

With ATCGAAAGGTCGTGAGGTGATTATACAGAAAGGC, the PBM binding z-score in assay [1] was 5.04; in assay [2], 4.01; in assay [3], 0.374; in assay [4], 3.36; in assay [5], 0.471; in [6], 4.92. In addition, the PBM binding z-score in assay [7] was 4.09; in [8], 4.21; in assay [9], 1.66; in assay [10], 2.92; in [11], 0.336; in assay [12], 1.93. For the same sequence, the PBM binding z-score in assay [13] amounted to 1.12; in assay [14] it was 1.16; in assay [15], 1.42; in assay [16], 3.14; in assay [17] it was 0.165; in assay [18] it was 3.89. For the same sequence, the PBM binding z-score in assay [19] amounted to 0.608; in [20], 4.08.

CGTCCAAGGTAAAAGGTCAGTGAAGAGATGACGG: the PBM binding z-score was 3.59 in [1]; 3.34 in assay [2]; 0.701 in [3]; 3.27 in assay [4]; -0.538 in [5]; 5.23 in assay [6]. In addition, the PBM binding z-score came out at 6.53 in [7]; 6.49 in assay [8]; 4.59 in assay [9]; 6.15 in assay [10]; 0.99 in assay [11]; 3.62 in assay [12]. Moreover, the PBM binding z-score was -0.145 in assay [13]; 0.215 in assay [14]; 2.6 in [15]; 3.83 in assay [16]; 0.564 in assay [17]; 5.16 in [18]. Also, the PBM binding z-score in assay [19] was 1.15; in assay [20], 4.44.

As for CTCGAAAGGTCGTGCTCAGGTGATTATACCAAAC, the PBM binding z-score in assay [1] was found to be 4.98; in assay [2], 4.19; in [3] it was 0.561; in assay [4] it was 3.64; in [5], 0.429; in assay [6] it was 4.83. For the same sequence, the PBM binding z-score in assay [7] was determined as 2.63; in assay [8], 3.52; in assay [9] it was 0.939; in [10], 2.35; in assay [11], 0.733; in [12] it was 1.72. In addition, the PBM binding z-score was determined as 1.57 in assay [13]; 0.403 in [14]; 2.1 in [15]; 3.55 in assay [16]; 0.276 in assay [17]; 4.32 in assay [18]. Further, the PBM binding z-score in assay [19] was found to be 0.268; in assay [20], 3.86.

TCGAGTAGGTTAGTCAGGGCATTCAGCCAACATA: the PBM binding z-score in assay [1] was 0.179; in [2], 0.175; in assay [3] it was -0.126; in assay [4], 0.121; in assay [5], -0.771; in assay [6], 0.625. For the same sequence, the PBM binding z-score turned out to be 0.0481 in assay [7]; 0.99 in assay [8]; 1.13 in assay [9]; 0.992 in assay [10]; 1.73 in assay [11]; 1.72 in assay [12]. The PBM binding z-score in [13] was 0.0156; in assay [14], -0.832; in assay [15], 0.613; in [16], 0.173; in assay [17], 0.204; in [18], 0.135. In addition, the PBM binding z-score in [19] is 0.35; in assay [20], 0.484.
